# aSyn rescue: inhibitors of alpha-synuclein toxicity in yeast; Yeast expressing alpha-synuclein, growth rescue, BacTiter-Glo, 24 h; Potency, µM (highest dose often 46.1 µM), most hits filed as activators; 370,000 tested, 0.14% active; AID 652106; also: nearly all actives have a fitted effect of over 65% in size
#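 Rescue of yeast growth: cells expressing toxic alpha-synuclein, induced in galactose at OD600 0.02, incubated with compound 24 h at 30 C. ATP luminescence quantified growth; inhibitors of toxicity appear as activators.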
# TDP-43 yeast inh: inhibitors of TDP-43 toxicity in yeast; TDP-43 expressing yeast growth rescue, BacTiter-Glo, 24 h; Potency, µM (titrated, usually from 46.1 µM), usual class: activators; 410,000 tested, 1.8% active; AID 652104; also: nearly all actives have a fitted effect of over 50% in size
#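 Cell-based yeast growth screen: TDP-43 expression induced in galactose, inoculum OD600=0.02 after raffinose pregrowth to mid-log. Read-out BacTiter-Glo luminescence at 24 hr, 30 deg C; inhibition of toxicity seen as signal increase.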
# Mito fusion act: blocks mitochondrial division or promotes mitochondrial fusion. S. cerevisiae fusion-defective mutant growth rescue, CellTiterGlo 48 h. Potency, µM (top dose mostly 46.1 µM), actives largely listed as activators. 320,000 tested, 0.23% active. AID 485298; also: nearly all actives have a fitted effect of over 45% in size
#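 Growth-rescue viability read-out: after 48 h at the non-permissive 37C in glycerol/ethanol YPEG, yeast mitochondrial fusion mutants are measured by CellTiterGlo luminescence; compounds (23 nl pinned per well) restoring growth score as division inhibitors or fusion activators.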
# Abeta yeast res: A-beta toxicity reversal in yeast | yeast expressing A-beta42, growth rescue, OD600, 48 h; response scale: 0% DMSO, 100% iron-clioquinol control | Potency, µM (doses to about 46.1 µM), hits mostly activators | 410,000 tested, 0.063% active | AID 1347071; also: nearly all actives have a fitted effect of over 55% in size
#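 Growth rescue measured by 600 nm absorbance after 48 h yeast culture at 30 C with compound. Values normalized between DMSO and an equimolar ferric chloride plus clioquinol control.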
# FUS yeast rescue: suppressors of FUS proteinopathy in yeast; AID 1347120; S. cerevisiae FUS-expressing, growth rescue, OD600, 24 h; 390,000 tested, 0.24% active; Potency, µM (series often up to 76.6 µM), hits mostly activators; also: nearly all actives have a fitted effect of over 55% in size
#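 S. cerevisiae expressing FUS from galactose induction served as the toxicity model. Growth after 24hr at 30C, read as absorbance at 600 nm, indicates suppression of toxicity; compounds dosed at several concentrations.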
# Numbers stand for hits; n = inactive; u = inconclusive; x = no result given; ! = not confirmed by another sample; [ ] = dose if it differs, or a comment. This is a sample that favours compounds with a hit; in the whole collection about 2.2% have one here. Calls follow the shape of the dose curve; as a rule, active = well fitted curve in the direction sought with a large enough effect; inconclusive = small, poorly fitted or top-dose-only effect, or another doubt; inactive = no such curve, though single readings can be large; an effect the other way counts as inactive or inconclusive.
SMILES,aSyn rescue,TDP-43 yeast inh,Mito fusion act,Abeta yeast res,FUS yeast rescue
COC(=O)c1ccc2[nH]c(C3(O)CCCCC3)c(C)c2c1,n,18µM,x,n,n
O=C(Oc1cccc(NC(=O)c2ccccc2Cl)c1)c1ccc([N+](=O)[O-])cc1,n,12.6µM,n,n,n
Cc1c(C2(O)CCCCC2)[nH]c2ccc(C(F)(F)F)cc12,n,3.5µM,x,n,n
Cc1ccc(Cl)cc1NC(=O)COC(=O)C1CCCC1,n,n,n,5.62µM,n
Cc1cc(Cl)ccc1NC(=S)NCc1ccc(F)cc1,n,18µM,n,n,n
COc1ccc([C@H]2CC(=O)C=C(c3ccc4c(c3)OCCO4)C2)cc1,n,u,u,n,n
CCCCOC(=O)c1ccc(Nc2ncnc3nc[nH]c23)cc1,n,n,n,n,n
CC(C)(N[C@@H](Cc1c[nH]c2ccccc12)C(=O)NCC(c1ccccc1)c1ccccc1)C(=O)NC1CCCCC1,x,x,x,x,14µM
O=C(NCCC1=CCCCC1)c1ccc2c(c1)N(Cc1ccccc1)C(=O)c1ccccc1S2(=O)=O,x,n,x,n,n
COc1ccc2[nH]cc(CCN=C(NC(=O)c3ccccc3C)Nc3nc(C)cc(C)n3)c2c1,n,n,x,n,n
CC(NC(=O)c1ccc2c(c1)sc1nc(-c3ccc(F)cc3)cn12)C12CC3CC(CC(C3)C1)C2 (stereo not given),x,n,x,n,n
CC(=O)N(O)c1ccc(C=Cc2ccccc2)cc1,n,14.1µM,x,n,n
Cc1ccc(S(=O)(=O)N2CCN(C(=O)COC(=O)c3ccccc3Cl)CC2)c(C)c1,n,25µM,n,n,n
O=C(Nc1ccccc1NC(=O)c1ccco1)c1ccccc1,n,n,n,n,n
O=C(CN1CC[n+]2c(-c3cccs3)csc21)c1ccc(-c2ccccc2)cc1,n,3.5µM,n,n,n
CN(C)c1ccc(/C=C2\SC(N3CCCCC3)=NC2=O)cc1,n,22µM,n,n,n
Clc1ccc(-c2nc3c4ccccc4ccn3c2Cc2ccsc2)cc1,n,n,x,n,n
Cc1nc2ccc(NS(=O)(=O)c3ccccc3Cl)cc2s1,n,18µM,n,n,n
NC(=O)c1cccc(-c2ccnc3c2CC(C(=O)Nc2cccc(C(F)(F)F)c2)O3)c1 (stereo not given),n,n,x,n,n
Cn1c(-c2ccccc2)cc2onc(-c3ccccc3)c2c1=O,n,n,n,n,n
CC(C)(C)OC(=O)NCCCCCc1nnc(SCc2ccccc2F)o1,n,u,n,n,n
COc1ccccc1Cc1nc2ccccc2nc1SCC(=O)Nc1cccc(Cl)c1C,x,n,x,n,n
Cc1ccc2nc3ccc(N4CCCCCCC4)nn3c(=O)c2c1,n,22µM,n,n,n
COc1ccc(N2CCN(S(=O)(=O)c3ccc(Br)s3)CC2)cc1,x,n,4.47µM,n,n
Cc1ccc(S(=O)(=O)N(C(=O)c2ccncc2)c2ccc3oc4c(c3c2)CCCC4)cc1[N+](=O)[O-],n,u,18µM,n,n
SMILES,aSyn rescue,TDP-43 yeast inh,Mito fusion act,Abeta yeast res,FUS yeast rescue
CCSC(=O)N1CCN(/[N+]([O-])=N/Oc2ccc([N+](=O)[O-])cc2[N+](=O)[O-])CC1,n,x,x,x,x
COc1ccc(NC(=O)CN(C)C(=O)c2cn(-c3ccccc3)nc2-c2ccc(F)cc2)cc1,n,25µM,n,n,u
COc1ccccc1C(C(=O)NC1CCCC1)N(C(=O)c1csnn1)C1CC1 (stereo not given),n,n,3.2µM,n,n
COCc1cc(C)nc2sc(C(=O)N3CCN(c4ccccc4)CC3)c(N)c12,n,20µM,n,n,n
CCCN1CNc2c(c(=O)[nH]c(=S)n2CCCc2ccccc2)C1,n,x,x,x,x
CCn1c(=NC(=O)CSC(C)=O)sc2cc(OC)ccc21,n,14µM,n,u,n
Cc1cc(C)nc(NC(=NCCc2c[nH]c3ccc(Cl)cc23)NC(=O)c2ccccc2C)n1,0.56µM,n,x,n,n
CC(C)c1ccc(Cc2cnc(NC(=O)c3ccc4c(c3)CC(c3ccccc3)OC4=O)s2)cc1 (stereo not given),x,n,x,n,n
COc1cc(CNc2ncnc3c2ncn3[C@H]2CN(Cc3cccc(C(F)(F)F)c3)C[C@@H](COC(C)=O)O2)cc(OC)c1OC,n,n,x,n,20µM
CC(C)(C)c1ccc(/C=C/C(=O)Nc2ccc3c(c2)OCCO3)cc1,n,x,15µM,x,x
COc1cccc(CNC(=O)c2c(C)oc3nc(C)nc(N4CCOCC4)c23)c1,x,n,x,n,n
CCCC[C@@]1(C2CCCC2)Cc2cc(OCC(=O)O)c(Cl)c(Cl)c2C1=O,n,n,20.6µM!,n,n
CC(C)(C)OC(=O)NCCCCCc1nnc(SCc2cccc(F)c2)o1,n,25µM,n,n,n
S=C(NCCc1ccccc1)NCCc1ccccc1,n,n,n,n,x
O=C(N/N=C\c1ccc(Cl)s1)C1COc2ccccc2O1 (stereo not given),n,18µM,n,u,n
Cc1cc(Cl)ccc1OC(C)C(=O)N1CCCN(C(=O)C(C)Oc2ccc(Cl)cc2C)CC1 (stereo not given),u,32µM,u,n,u
Cc1cccc(COc2ccccc2C(=O)N(C)CC(=O)Nc2cccc(F)c2)c1,n[1.84 µM],25µM,u,n,n
CCOc1cc2c(c3c1C(c1ccccc1)N(S(=O)(=O)c1ccc(C)cc1)C3)C(=O)C=CC2=O (stereo not given),n,13µM,x,n,n
CCc1noc(C)c1C(=O)NNC(=O)COc1cc(C)ccc1C,n,n,n,n,n
CCCc1nn2c(=O)cc(COC(=O)c3cccc(NC(=O)c4cccs4)c3)nc2s1,x,n,x,n,n
COc1ccc(Nc2nc(-c3sc(C)nc3C)cs2)c(OC)c1,n,15.8µM,n,n,n
CCC(C)Cn1c(C(C)C)nc2ccccc21 (stereo not given),n,n,n,n,n
COc1cc(NC(=O)c2cnc(NCc3ccccc3)nc2C)cc(OC)c1OC,n,n,n,n,n
Cc1ccc2nsnc2c1NS(=O)(=O)c1c(C)ccc2nsnc12,n,n,n,n,n
CC1(C(=O)N2CCN(c3ccccc3)CC2)CC1(Cl)Cl (stereo not given),n,x,n,n,n
SMILES,aSyn rescue,TDP-43 yeast inh,Mito fusion act,Abeta yeast res,FUS yeast rescue
COc1ccc(CCNC(=O)CN(c2ccc(C)cc2)S(=O)(=O)c2ccc(OC)cc2)cc1,x,n,x,n,n
O=c1cc(CNc2ccc(Br)cc2)nc2sccn12,u,20µM,n,n,x
Cc1ccc(-c2nc3cc(C)c(Br)c(C)n3c2CC2CCCCC2)cc1,n,n,x,n,n
CC(=O)Nc1ccc(/C=C/c2sc3ccccc3[n+]2CCCCI)cc1,n,x,x,x,x
COc1ccccc1C(=O)COC(=O)c1cccc(-n2cnnn2)c1,n,n,n,n,n
COc1ccc2cc(C3=CCCC3(C)C(=O)O)ccc2c1 (stereo not given),n,3.5µM,x,n,n
O=C(NCCc1c[nH]c2ccccc12)OCc1cn(Cc2ccccc2F)nn1,x,x,x,x,n
Cc1ccc(C2=NN(C(=O)CCl)C(c3cccs3)C2)o1 (stereo not given),n,20µM,n,n,n
